About 83,000 compounds went through this panel and 20% of them were active in at least one assay; those are over-represented in the sample as a whole.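 Values shown are percent growth following 48 h exposure of cells in 96-well plates to a single concentration of compound; below 10 was considered active.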 Active and inactive are the calls of the source.
What was measured:
Assay in all cases: NCI-60 one-dose screen, 48 h (100 = growth as untreated, 0 = no growth, -100 = all killed)
Conditions in all cases: 10 µM unless noted
SK-MEL-2 melanoma = tested on: SK-MEL-2 melanoma
EKVX NSCLC = tested on: EKVX NSCLC
SN12C renal = tested on: SN12C renal
UO-31 renal = tested on: UO-31 renal
TK-10 renal = tested on: TK-10 renal
ACHN renal = tested on: ACHN renal
CAKI-1 renal = tested on: CAKI-1 renal
A498 renal = tested on: A498 renal
CCRF-CEM leukemia = tested on: CCRF-CEM leukemia
MOLT-4 leukemia = tested on: MOLT-4 leukemia
SR leukemia = tested on: SR leukemia
RPMI-8226 leukemia = tested on: RPMI-8226 leukemia
OVCAR-8 ovarian = tested on: OVCAR-8 ovarian
OVCAR-5 ovarian = tested on: OVCAR-5 ovarian
OVCAR-4 ovarian = tested on: OVCAR-4 ovarian
SK-OV-3 ovarian = tested on: SK-OV-3 ovarian
IGROV1 ovarian = tested on: IGROV1 ovarian
OVCAR-3 ovarian = tested on: OVCAR-3 ovarian
HS 578T breast = tested on: HS 578T breast
NCI/ADR-RES ovarian = tested on: NCI/ADR-RES ovarian

Measured: growth

CCCn1nc(C(=O)N2CCCCC2)c2c1CCC(N1CCC(c3ccncc3)CC1)C2 (stereo not given)
inactive: SK-MEL-2 melanoma 105% | EKVX NSCLC 100% | SN12C renal 118% | UO-31 renal 92.7% | TK-10 renal 101% | ACHN renal 105% | CAKI-1 renal 95.8% | A498 renal 109% | CCRF-CEM leukemia 101% | MOLT-4 leukemia 108% | SR leukemia 123% | RPMI-8226 leukemia 105% | OVCAR-8 ovarian 98.3% | OVCAR-5 ovarian 107% | OVCAR-4 ovarian 103% | SK-OV-3 ovarian 109% | IGROV1 ovarian 113% | OVCAR-3 ovarian 106% | HS 578T breast 103% | NCI/ADR-RES ovarian 101%

CCCCC1=C(Br)C(=O)c2nc(C)ccc2C1=O
inactive: SK-MEL-2 melanoma 109% | EKVX NSCLC 92.7% | SN12C renal 91.6% | UO-31 renal 70.8% | TK-10 renal 115% | ACHN renal 57.1% | CAKI-1 renal 85.9% | A498 renal 93.8% | CCRF-CEM leukemia 30.9% | MOLT-4 leukemia 21.3% | SR leukemia 21.8% | RPMI-8226 leukemia 58.5% | OVCAR-8 ovarian 88.3% | OVCAR-5 ovarian 102% | OVCAR-4 ovarian 75.5% | SK-OV-3 ovarian 95% | IGROV1 ovarian 83.9% | OVCAR-3 ovarian 48.5% | HS 578T breast 90.9% | NCI/ADR-RES ovarian 100%

Oc1ccccc1C=Nc1ccc(N2CCN(c3ccccc3)CC2)cc1
inactive: SK-MEL-2 melanoma 102% | EKVX NSCLC 113% | SN12C renal 102% | UO-31 renal 86.3% | TK-10 renal 93.8% | ACHN renal 72.9% | CAKI-1 renal 91.9% | A498 renal 98.6% | CCRF-CEM leukemia 62.2% | MOLT-4 leukemia 93.5% | SR leukemia 98% | RPMI-8226 leukemia 91% | OVCAR-8 ovarian 96.9% | OVCAR-5 ovarian 109% | OVCAR-4 ovarian 91% | SK-OV-3 ovarian 64.6% | IGROV1 ovarian 103% | OVCAR-3 ovarian 100% | HS 578T breast 105% | NCI/ADR-RES ovarian 92.6%

Nc1ccc(-c2nc3ccc4[nH]ncc4c3c3c2CCCC3)cc1F
active: SK-MEL-2 melanoma 6.74% | UO-31 renal -4.24% | CAKI-1 renal 7.39% | A498 renal -0.345% | SK-OV-3 ovarian -28.3%
inactive: EKVX NSCLC 33.5% | SN12C renal 27.3% | TK-10 renal 22.1% | ACHN renal 11.6% | CCRF-CEM leukemia 20.5% | MOLT-4 leukemia 18.5% | SR leukemia 10.8% | RPMI-8226 leukemia 27.3% | OVCAR-8 ovarian 32.2% | OVCAR-5 ovarian 56.8% | OVCAR-4 ovarian 50.2% | IGROV1 ovarian 10.9% | OVCAR-3 ovarian 37.3% | HS 578T breast 17.1% | NCI/ADR-RES ovarian 35.6%

O=C1/C(=C/c2ccc(-c3cccc(C(F)(F)F)c3)o2)SC(=S)N1CCc1ccc(O)cc1
inactive: SK-MEL-2 melanoma 56.4% | EKVX NSCLC 89% | SN12C renal 75.1% | UO-31 renal 52.9% | TK-10 renal 94.1% | ACHN renal 87.4% | CAKI-1 renal 53.8% | A498 renal 65.3% | CCRF-CEM leukemia 14% | MOLT-4 leukemia 37% | SR leukemia 32.5% | RPMI-8226 leukemia 68.3% | OVCAR-8 ovarian 15.2% | OVCAR-5 ovarian 82.7% | OVCAR-4 ovarian 48.5% | SK-OV-3 ovarian 85.4% | IGROV1 ovarian 48.8% | OVCAR-3 ovarian 63.4% | HS 578T breast 69.4% | NCI/ADR-RES ovarian 81.7%

O=C(c1ccc(Nc2nccc(NCCCNc3ccnc4cc(Cl)ccc34)n2)cc1)N1CCCCC1
active: SR leukemia -2.26%
inactive: SK-MEL-2 melanoma 64.5% | EKVX NSCLC 57% | SN12C renal 34.3% | UO-31 renal 82.3% | TK-10 renal 73.2% | ACHN renal 79.9% | CAKI-1 renal 89.9% | A498 renal 69.1% | CCRF-CEM leukemia 37.1% | MOLT-4 leukemia 25.3% | RPMI-8226 leukemia 81% | OVCAR-8 ovarian 34% | OVCAR-5 ovarian 71.2% | OVCAR-4 ovarian 48.4% | SK-OV-3 ovarian 66.7% | IGROV1 ovarian 39.7% | OVCAR-3 ovarian 37.7% | HS 578T breast 84.8% | NCI/ADR-RES ovarian 92.6%

CN(C)C(=O)c1cc2cnc(Nc3ccc(-c4csc5c(=S)cc(N6CCOCC6)oc45)cc3)nc2n1C1CCCC1
inactive: EKVX NSCLC 12.1% | CAKI-1 renal 11.7% | OVCAR-5 ovarian 17% | OVCAR-4 ovarian 18.5% | SK-OV-3 ovarian 16.4% | OVCAR-3 ovarian 13.6% | NCI/ADR-RES ovarian 14.1%
active: SK-MEL-2 melanoma -24.6% | SN12C renal 7.93% | UO-31 renal -4.43% | TK-10 renal 4.82% | ACHN renal 6.64% | A498 renal -38.2% | CCRF-CEM leukemia 1.8% | MOLT-4 leukemia 2.85% | SR leukemia -3.12% | RPMI-8226 leukemia -35.9% | OVCAR-8 ovarian 7.87% | IGROV1 ovarian 8.93% | HS 578T breast 5.04%

Cc1ccc(S(=O)(=O)OC[C@@]2(C)CC[C@]3(C)CC[C@]4(C)C(=CC[C@@H]5[C@@]6(C)CCCNC(C)(C)[C@@H]6CC[C@]54C)[C@@H]3C2)cc1
inactive: A498 renal 86.8% | SK-OV-3 ovarian 75.2%
active: SK-MEL-2 melanoma -59% | EKVX NSCLC 9.58% | SN12C renal -88.3% | UO-31 renal -2.29% | TK-10 renal -61.1% | ACHN renal -100% | CAKI-1 renal -92.4% | CCRF-CEM leukemia -28.6% | MOLT-4 leukemia -42.1% | SR leukemia -39.3% | RPMI-8226 leukemia -57.8% | OVCAR-8 ovarian -50.2% | OVCAR-5 ovarian -84% | OVCAR-4 ovarian -78.5% | IGROV1 ovarian -84.9% | OVCAR-3 ovarian -95.8% | HS 578T breast -20% | NCI/ADR-RES ovarian -65.8%

CCC(=O)Oc1cc(Cl)c(Cl)cc1Cl
inactive: SK-MEL-2 melanoma 103% | EKVX NSCLC 102% | SN12C renal 97.9% | UO-31 renal 95.3% | TK-10 renal 98.5% | ACHN renal 101% | CAKI-1 renal 99.2% | A498 renal 83.3% | CCRF-CEM leukemia 105% | MOLT-4 leukemia 111% | SR leukemia 101% | RPMI-8226 leukemia 102% | OVCAR-8 ovarian 96.9% | OVCAR-5 ovarian 90.2% | OVCAR-4 ovarian 101% | SK-OV-3 ovarian 107% | IGROV1 ovarian 108% | OVCAR-3 ovarian 113% | HS 578T breast 97.4% | NCI/ADR-RES ovarian 108%

O=C(c1cccc(Br)c1)N1CCN(c2ccnc3cc(Cl)ccc23)CC1
inactive: SK-MEL-2 melanoma 85.7% | EKVX NSCLC 87.5% | SN12C renal 94% | UO-31 renal 63.6% | TK-10 renal 75.8% | ACHN renal 90.6% | CAKI-1 renal 79% | A498 renal 34.1% | CCRF-CEM leukemia 87.3% | MOLT-4 leukemia 87.8% | SR leukemia 118% | RPMI-8226 leukemia 70.7% | OVCAR-8 ovarian 80.2% | OVCAR-5 ovarian 90% | OVCAR-4 ovarian 54.9% | SK-OV-3 ovarian 98.3% | IGROV1 ovarian 90.6% | OVCAR-3 ovarian 86.9% | HS 578T breast 112% | NCI/ADR-RES ovarian 88.1%

Cc1ccc(-c2nc(C#N)c(S(=O)(=O)N(C)C)o2)cc1
active: ACHN renal -59.4% | CCRF-CEM leukemia -10.9% | MOLT-4 leukemia -22.8% | SR leukemia -10.1%
inactive: SK-MEL-2 melanoma 91.1% | EKVX NSCLC 106% | SN12C renal 75.2% | UO-31 renal 91.7% | TK-10 renal 103% | CAKI-1 renal 90% | A498 renal 77% | RPMI-8226 leukemia 84.3% | OVCAR-8 ovarian 80.3% | OVCAR-5 ovarian 97.7% | OVCAR-4 ovarian 108% | SK-OV-3 ovarian 102% | IGROV1 ovarian 80.5% | OVCAR-3 ovarian 77% | HS 578T breast 105% | NCI/ADR-RES ovarian 105%

CCOc1ccccc1NC(=O)c1cc2ccccc2cc1O
inactive: SK-MEL-2 melanoma 37.4% | EKVX NSCLC 75% | SN12C renal 42.8% | UO-31 renal 23.7% | TK-10 renal 50.6% | ACHN renal 29.3% | CAKI-1 renal 45.7% | A498 renal 32.7% | CCRF-CEM leukemia 32.4% | MOLT-4 leukemia 44.6% | SR leukemia 45.5% | RPMI-8226 leukemia 25.8% | OVCAR-8 ovarian 52% | OVCAR-5 ovarian 114% | OVCAR-4 ovarian 61% | SK-OV-3 ovarian 81.3% | IGROV1 ovarian 60.3% | OVCAR-3 ovarian 18.2% | HS 578T breast 51.6% | NCI/ADR-RES ovarian 28.7%

C=C1C(=O)O[C@@H]2[C@H]3[C@H](COC(C)=O)[C@@H](OC(C)=O)C[C@H]3C(=C)[C@@H](O)C[C@@H]12
inactive: SK-MEL-2 melanoma 88% | EKVX NSCLC 110% | SN12C renal 92.9% | UO-31 renal 87.9% | TK-10 renal 82.4% | ACHN renal 85.9% | CAKI-1 renal 87.8% | A498 renal 121% | CCRF-CEM leukemia 61.8% | MOLT-4 leukemia 89.8% | SR leukemia 72.6% | RPMI-8226 leukemia 76% | OVCAR-8 ovarian 92.1% | OVCAR-5 ovarian 97.2% | OVCAR-4 ovarian 110% | SK-OV-3 ovarian 108% | IGROV1 ovarian 101% | OVCAR-3 ovarian 80.9% | HS 578T breast 92.4% | NCI/ADR-RES ovarian 98.6%

N#CSc1c[nH]c2ccc(/C=C/C(=O)/C=C(/C=C/c3ccc4[nH]cc(SC#N)c4c3)OB(F)F)cc12
inactive: A498 renal 69.1% | OVCAR-5 ovarian 17% | SK-OV-3 ovarian 98.4% | HS 578T breast 26.8% | NCI/ADR-RES ovarian 10.9%
active: SK-MEL-2 melanoma -30.3% | EKVX NSCLC -5.64% | SN12C renal -38.1% | UO-31 renal -99.3% | TK-10 renal -0.38% | ACHN renal -86.4% | CAKI-1 renal -71.5% | CCRF-CEM leukemia -27.7% | MOLT-4 leukemia -37.9% | SR leukemia -25.1% | RPMI-8226 leukemia -12.2% | OVCAR-8 ovarian -21.6% | OVCAR-4 ovarian 1% | IGROV1 ovarian -55.5% | OVCAR-3 ovarian -52.8%
